Data: the supplement of paper PMC10849652
About 8,800 targets were measured; listed, in parts, are those with a hit and a random draw of the rest. About 0.5% of all pairs of compound and target were hits. Unmarked numbers belong to inactive results.

What was measured:
Assay in all cases: log2 fold change, soluble protein after heating vs DMSO (PISA); higher = thermal stabilisation; K562 lysate, 10 uM; active = over 0.2 and 3.5 SD of the protein, either way, in both replicates (recomputed)
ibrutinib = compound: C=CC(=O)N1CCC[C@@H](n2nc(-c3ccc(Oc4ccccc4)cc3)c3c(N)ncnc32)C1 [ibrutinib]
In short: (§1)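 Thermal stability, expressed as log-two fold change relative to solvent controls, is given from duplicates. Crude K562 extract in PBS pH 7.4 with 1 mM MgCl2, at 1 mg/mL protein, was treated with 10 μM compound for 30 min and heated in aliquots for 3 min across 48°C-58°C. After pooling, adjustment to 0.5% NP-40 at 4°C and centrifugation at 21,000xg for 90 min, supernatant protein was measured by TMTpro 16plex LC-MS/MS with channel sums equalised.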

[1] = compound: CC(=O)c1cnc2ccc(-c3cc(Cl)c(O)c(Cl)c3)nc2c1N[C@H]1CC[C@H](CN(C)C)CC1
In short: as §1

ralimetinib = compound: CC(C)(C)Cn1c(N)nc2ccc(-c3[nH]c(C(C)(C)C)nc3-c3ccc(F)cc3)nc21 [ralimetinib]
In short: as §1

[2] = compound: CC(C)(O)CC(=O)NCCn1ccc2ncnc(Nc3ccc(Oc4cccc(C(F)(F)F)c4)c(Cl)c3)c21
In short: as §1

[3] = compound: CC(C)C1=C2N=C(C=C(N2N=C1)NCC3=CC=CC=C3)NCCCCCCN
In short: as §1

[4] = compound: CC1=C(C(CC(=O)N1)C2=CC=C(C=C2)C(F)(F)F)C(=O)NC3=C(C=C4C(=C3)C=NN4)F
In short: as §1

[5] = compound: CC1=C(C2=C(C=C1)C(=O)C3=CC=CC=C3N2CCCN)C
In short: as §1

[6] = compound: CC1=C(C=C(C=C1)NC(=O)C2=CC(=CC=C2)C(C)(C)C#N)NC3=CC4=C(C=C3)N=CN(C4=O)C
In short: as §1

[7] = compound: CC1=C(C=C(C=C1)NC(=O)C2=CC(=CC=C2)N(C)C)NC(=O)C3=CC=C(C=C3)O
In short: as §1

[8] = compound: CC1=CC=C(C=C1)SC2=C3C=C(SC3=CN=C2)C(=O)N
In short: as §1

vemurafenib = compound: CCCS(=O)(=O)Nc1ccc(F)c(C(=O)c2c[nH]c3ncc(-c4ccc(Cl)cc4)cc23)c1F [vemurafenib]
In short: as §1

[9] = compound: CCCS(=O)(=O)Nc1ccc(F)c(C(=O)c2c[nH]c3ncc(Cl)cc23)c1F
In short: as §1

barasertib = compound: CCN(CCCOc1ccc2c(Nc3cc(CC(=O)Nc4cccc(F)c4)[nH]n3)ncnc2c1)CCOP(=O)(O)O [barasertib]
In short: as §1

[10] = compound: CC[C@@H]1C(=O)N(C)c2cnc(Nc3ccc(C(=O)NC4CCN(C)CC4)cc3OC)nc2N1C1CCCC1
In short: as §1

volasertib = compound: CC[C@@H]1C(=O)N(C)c2cnc(Nc3ccc(C(=O)N[C@H]4CC[C@H](N5CCN(CC6CC6)CC5)CC4)cc3OC)nc2N1C(C)C [volasertib]
In short: as §1

[11] = compound: CCn1c(C(=O)N(C2CC2)C2CC2)cc2c3c(ncn3C)c(Nc3cc(C)n(C)n3)nc21
In short: as §1

[12] = compound: CCn1cc(-c2ccnc3[nH]c(-c4cccc(CN(C)C)c4)cc23)c(-c2ccc(NC(=O)N(C)C)cc2)n1
In short: as §1

[13] = compound: CN1CCC(CNc2ccc3ncc(-c4cccc(OC(F)(F)F)c4)n3n2)CC1
In short: as §1

saracatinib = compound: CN1CCN(CCOc2cc(OC3CCOCC3)c3c(Nc4c(Cl)ccc5c4OCO5)ncnc3c2)CC1 [saracatinib]
In short: as §1

sotrastaurin = compound: CN1CCN(c2nc(C3=C(c4c[nH]c5ccccc45)C(=O)NC3=O)c3ccccc3n2)CC1 [sotrastaurin]
In short: as §1

Sequence of UniProt Q99766 (Q99766 whole entry, looked up): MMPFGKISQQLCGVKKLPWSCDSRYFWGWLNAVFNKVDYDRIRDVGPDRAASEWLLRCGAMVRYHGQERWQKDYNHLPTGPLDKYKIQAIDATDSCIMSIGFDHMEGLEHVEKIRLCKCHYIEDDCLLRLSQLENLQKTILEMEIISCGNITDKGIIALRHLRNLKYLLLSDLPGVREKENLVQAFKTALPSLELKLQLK
Sequence of UniProt O60716 (O60716 whole entry, looked up): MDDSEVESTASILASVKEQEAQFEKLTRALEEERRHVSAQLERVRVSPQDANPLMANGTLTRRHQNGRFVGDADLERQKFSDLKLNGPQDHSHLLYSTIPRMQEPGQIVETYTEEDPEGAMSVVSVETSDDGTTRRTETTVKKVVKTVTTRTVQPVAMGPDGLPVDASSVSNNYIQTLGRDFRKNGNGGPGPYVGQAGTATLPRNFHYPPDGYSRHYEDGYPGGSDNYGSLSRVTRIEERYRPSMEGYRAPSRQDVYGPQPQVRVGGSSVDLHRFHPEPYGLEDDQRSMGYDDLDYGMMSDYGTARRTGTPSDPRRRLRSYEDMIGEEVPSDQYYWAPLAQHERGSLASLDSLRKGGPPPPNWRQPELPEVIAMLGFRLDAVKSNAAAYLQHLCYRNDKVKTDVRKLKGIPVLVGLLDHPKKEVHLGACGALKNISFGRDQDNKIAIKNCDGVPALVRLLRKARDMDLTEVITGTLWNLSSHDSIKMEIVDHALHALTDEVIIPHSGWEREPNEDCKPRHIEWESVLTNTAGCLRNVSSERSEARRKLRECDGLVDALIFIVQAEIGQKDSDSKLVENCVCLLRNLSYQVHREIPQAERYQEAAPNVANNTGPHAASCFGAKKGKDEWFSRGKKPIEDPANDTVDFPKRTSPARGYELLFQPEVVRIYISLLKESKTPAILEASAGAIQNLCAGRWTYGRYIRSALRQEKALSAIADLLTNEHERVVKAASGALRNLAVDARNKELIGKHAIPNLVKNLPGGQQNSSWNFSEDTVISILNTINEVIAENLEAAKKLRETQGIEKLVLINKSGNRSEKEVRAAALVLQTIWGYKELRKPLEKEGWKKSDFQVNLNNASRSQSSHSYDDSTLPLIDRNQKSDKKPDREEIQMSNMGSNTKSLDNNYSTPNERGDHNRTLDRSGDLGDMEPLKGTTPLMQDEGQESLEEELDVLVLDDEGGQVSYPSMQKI
Sequence of UniProt Q9H4E7 (Q9H4E7 whole entry, looked up): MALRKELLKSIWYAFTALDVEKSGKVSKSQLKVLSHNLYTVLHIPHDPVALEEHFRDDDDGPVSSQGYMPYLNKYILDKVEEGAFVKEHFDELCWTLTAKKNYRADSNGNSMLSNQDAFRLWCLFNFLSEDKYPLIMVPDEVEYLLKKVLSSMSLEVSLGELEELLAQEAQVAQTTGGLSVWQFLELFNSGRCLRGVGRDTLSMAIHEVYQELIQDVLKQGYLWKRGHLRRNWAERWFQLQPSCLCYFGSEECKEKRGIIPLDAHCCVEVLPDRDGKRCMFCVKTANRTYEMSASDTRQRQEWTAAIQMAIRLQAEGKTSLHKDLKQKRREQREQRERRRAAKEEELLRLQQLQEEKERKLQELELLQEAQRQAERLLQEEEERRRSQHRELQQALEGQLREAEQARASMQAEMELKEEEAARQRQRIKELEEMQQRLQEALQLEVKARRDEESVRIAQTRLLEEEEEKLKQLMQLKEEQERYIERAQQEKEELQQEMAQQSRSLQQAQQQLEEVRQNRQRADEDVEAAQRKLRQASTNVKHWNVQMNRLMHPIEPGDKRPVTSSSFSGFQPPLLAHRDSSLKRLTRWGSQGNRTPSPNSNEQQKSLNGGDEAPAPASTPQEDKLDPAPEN
Sequence of UniProt O14757 (O14757 whole entry, looked up): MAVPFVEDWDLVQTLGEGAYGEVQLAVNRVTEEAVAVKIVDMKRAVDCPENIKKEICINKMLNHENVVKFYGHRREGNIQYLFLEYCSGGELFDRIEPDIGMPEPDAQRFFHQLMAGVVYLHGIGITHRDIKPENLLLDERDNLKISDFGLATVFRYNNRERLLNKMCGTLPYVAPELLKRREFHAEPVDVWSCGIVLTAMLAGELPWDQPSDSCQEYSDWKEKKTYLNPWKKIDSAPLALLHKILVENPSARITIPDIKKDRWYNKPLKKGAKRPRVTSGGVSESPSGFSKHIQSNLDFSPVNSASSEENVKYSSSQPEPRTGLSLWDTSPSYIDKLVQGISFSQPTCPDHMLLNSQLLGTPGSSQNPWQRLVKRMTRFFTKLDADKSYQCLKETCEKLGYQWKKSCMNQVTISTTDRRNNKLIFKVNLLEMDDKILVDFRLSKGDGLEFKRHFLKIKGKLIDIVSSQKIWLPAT
Sequence of UniProt Q96LJ7 (Q96LJ7 whole entry, looked up): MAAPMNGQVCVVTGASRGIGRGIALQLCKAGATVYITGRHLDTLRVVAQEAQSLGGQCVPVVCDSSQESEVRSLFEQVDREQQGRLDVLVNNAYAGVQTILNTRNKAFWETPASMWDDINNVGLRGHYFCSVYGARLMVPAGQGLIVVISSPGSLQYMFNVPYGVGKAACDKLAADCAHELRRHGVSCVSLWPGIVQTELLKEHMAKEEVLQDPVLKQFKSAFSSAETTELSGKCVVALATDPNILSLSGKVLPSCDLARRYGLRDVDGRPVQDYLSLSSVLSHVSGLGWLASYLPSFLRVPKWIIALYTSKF
Sequence of UniProt P68400 (P68400 whole entry, looked up): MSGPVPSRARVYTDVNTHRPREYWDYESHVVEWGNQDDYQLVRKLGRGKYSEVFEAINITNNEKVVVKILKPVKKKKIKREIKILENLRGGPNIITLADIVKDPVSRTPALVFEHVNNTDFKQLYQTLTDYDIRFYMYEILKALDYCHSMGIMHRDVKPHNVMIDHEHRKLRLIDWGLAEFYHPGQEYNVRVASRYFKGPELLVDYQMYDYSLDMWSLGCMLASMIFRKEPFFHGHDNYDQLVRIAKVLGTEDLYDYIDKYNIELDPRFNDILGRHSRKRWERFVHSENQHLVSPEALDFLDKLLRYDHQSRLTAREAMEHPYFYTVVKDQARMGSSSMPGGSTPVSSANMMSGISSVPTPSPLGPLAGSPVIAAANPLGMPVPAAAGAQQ
Sequence of UniProt Q86Y56 (Q86Y56 whole entry, looked up): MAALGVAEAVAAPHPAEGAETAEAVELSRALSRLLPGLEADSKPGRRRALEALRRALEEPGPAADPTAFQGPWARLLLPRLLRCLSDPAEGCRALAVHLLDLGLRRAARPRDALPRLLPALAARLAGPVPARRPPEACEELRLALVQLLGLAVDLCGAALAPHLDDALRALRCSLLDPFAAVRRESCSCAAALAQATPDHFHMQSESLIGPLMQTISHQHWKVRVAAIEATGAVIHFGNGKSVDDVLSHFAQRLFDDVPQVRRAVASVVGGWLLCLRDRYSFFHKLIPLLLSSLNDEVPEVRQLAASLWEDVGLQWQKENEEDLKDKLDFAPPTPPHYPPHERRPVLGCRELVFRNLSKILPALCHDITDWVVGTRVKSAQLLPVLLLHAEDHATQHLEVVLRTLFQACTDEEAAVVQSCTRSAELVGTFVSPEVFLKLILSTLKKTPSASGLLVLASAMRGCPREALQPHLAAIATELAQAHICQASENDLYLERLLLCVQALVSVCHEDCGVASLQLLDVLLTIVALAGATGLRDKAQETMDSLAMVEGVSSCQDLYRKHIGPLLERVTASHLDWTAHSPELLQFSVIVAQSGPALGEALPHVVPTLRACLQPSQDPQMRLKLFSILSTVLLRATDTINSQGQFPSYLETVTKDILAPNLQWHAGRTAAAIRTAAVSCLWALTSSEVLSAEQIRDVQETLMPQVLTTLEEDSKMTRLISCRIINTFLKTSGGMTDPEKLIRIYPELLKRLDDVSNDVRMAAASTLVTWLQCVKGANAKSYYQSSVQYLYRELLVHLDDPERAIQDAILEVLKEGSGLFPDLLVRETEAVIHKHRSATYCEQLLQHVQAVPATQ
Sequence of UniProt P09622 (P09622 whole entry, looked up): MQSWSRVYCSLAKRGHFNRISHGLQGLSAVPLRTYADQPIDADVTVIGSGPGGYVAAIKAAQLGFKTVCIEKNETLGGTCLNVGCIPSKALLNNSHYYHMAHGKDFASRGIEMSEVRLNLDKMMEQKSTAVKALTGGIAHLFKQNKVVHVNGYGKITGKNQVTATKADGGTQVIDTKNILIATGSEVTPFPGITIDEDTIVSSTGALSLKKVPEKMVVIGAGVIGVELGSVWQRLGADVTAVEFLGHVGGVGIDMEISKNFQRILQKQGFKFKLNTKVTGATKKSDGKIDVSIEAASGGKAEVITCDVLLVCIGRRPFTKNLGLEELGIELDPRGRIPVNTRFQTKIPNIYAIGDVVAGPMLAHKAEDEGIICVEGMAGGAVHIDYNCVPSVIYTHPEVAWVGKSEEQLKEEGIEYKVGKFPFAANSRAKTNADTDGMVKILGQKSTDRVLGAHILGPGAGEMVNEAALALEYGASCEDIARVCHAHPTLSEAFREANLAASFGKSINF
Sequence of UniProt P26374 (P26374 whole entry, looked up): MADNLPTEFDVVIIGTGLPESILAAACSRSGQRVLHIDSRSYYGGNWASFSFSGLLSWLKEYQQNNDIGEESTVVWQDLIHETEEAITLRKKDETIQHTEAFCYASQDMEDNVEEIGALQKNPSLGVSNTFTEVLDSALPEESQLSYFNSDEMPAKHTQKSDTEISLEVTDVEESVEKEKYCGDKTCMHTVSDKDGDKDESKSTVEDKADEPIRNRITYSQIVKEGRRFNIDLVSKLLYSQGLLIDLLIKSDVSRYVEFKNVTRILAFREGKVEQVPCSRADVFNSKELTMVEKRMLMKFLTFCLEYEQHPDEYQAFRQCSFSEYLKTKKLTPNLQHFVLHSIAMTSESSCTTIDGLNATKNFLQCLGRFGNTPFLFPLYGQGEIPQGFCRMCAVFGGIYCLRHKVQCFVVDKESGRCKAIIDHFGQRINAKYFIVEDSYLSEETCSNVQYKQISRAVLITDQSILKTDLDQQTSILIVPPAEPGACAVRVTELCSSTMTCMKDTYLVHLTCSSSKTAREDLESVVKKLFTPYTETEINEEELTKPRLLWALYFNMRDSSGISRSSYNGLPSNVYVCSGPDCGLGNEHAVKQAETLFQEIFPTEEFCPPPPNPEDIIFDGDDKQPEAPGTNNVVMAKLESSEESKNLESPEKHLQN

Target	log2 fold change (ibrutinib)	log2 fold change [1]	log2 fold change (ralimetinib)	log2 fold change [2]	log2 fold change [3]	log2 fold change [4]	log2 fold change [5]	log2 fold change [6]	log2 fold change [7]	log2 fold change [8]	log2 fold change (vemurafenib)	log2 fold change [9]	log2 fold change (barasertib)	log2 fold change [10]	log2 fold change (volasertib)	log2 fold change [11]	log2 fold change [12]	log2 fold change [13]	log2 fold change (saracatinib)	log2 fold change (sotrastaurin)
DERA (UniProt Q9Y315)	-0.011	0.008	0.008	-0.032	0.013	-0.01	-0.037	0.033	-0.008	-0.017	-0.013	-0.001	-0.064	0.077	0.025	-0.031	0.985 (active)	-0.115	0	-0.03
DNAAF5 (UniProt Q86Y56)	-0.043	0.032	0.074	-0.049	-0.043	-0.002	-0.005	-0.035	0.047	0.061	-0.006	-0.007	0.03	-0.062	-0.06	0.047	-0.035	-0.049	0.04	0.044
CWC22 (UniProt Q9HCG8)	0.027	-0.007	0.007	-0.002	-0.005	0.06	0	-0.002	0.028	-0.009	0.002	0.045	0.028	-0.209	-0.033	0.017	0.393 (active)	-0.273 (active)	-0.052	-0.013
DOCK10 (UniProt Q96BY6)	-0.151	0.02	-0.001	-0.008	-0.084	-0.161	0.008	0.246	-0.045	0.022	0.095	-0.008	-0.054	0.085	0.027	0.043	-0.747 (active)	0.387	0.001	0.007
CIB1 (UniProt Q99828)	0.096	-0.137	0.004	-0.056	-0.027	0.007	-0.041	0.042	-0.003	-0.066	0.096	0.027	0.155	-0.013	0.008	-0.047	-0.028	-0.028	0.017	-0.077
DHRS1 (UniProt Q96LJ7)	-0.057	-0.037	0.01	0.089	0.058	0.024	-0.104	0.001	-0.035	-0.001	0.436	0.187	0.053	-0.045	0.012	-0.029	-0.042	-0.05	0.001	0.026
DEF6 (UniProt Q9H4E7)	0.016	-0.007	0.098	-0.014	0.022	0.028	-0.024	-0.026	0.066	-0.001	-0.004	-0.005	-0.05	-0.101	-0.05	-0.033	-0.071	0.049	0.07	0.004
CTNND1 isoform 3 (UniProt O60716)	0.01	0.001	-0.058	-0.028	0	0.006	-0.036	-0.016	0.032	-0.025	0.06	0.037	0.036	-0.034	-0.098	0.073	-0.032	0.004	-0.012	0.024
DOCK8 (UniProt Q8NF50)	-0.033	-0.012	0.03	0.047	0.003	-0.005	0.022	0.004	0.057	-0.011	0.005	0.013	0.034	-0.075	-0.065	0.04	0	-0.033	0.012	0.023
CHML (UniProt P26374)	-0.029	-0.017	-0.008	-0.004	-0.009	-0.012	0	-0.003	-0.017	-0.006	0.01	0.008	0.004	0.011	0.022	-0.007	-0.012	0.026	-0.002	0.005
CSNK2A1 (UniProt P68400)	-0.041	0.468 (active)	0.002	-0.028	-0.054	-0.039	0.158	-0.078	-0.01	0.002	-0.124	0.017	-0.025	-0.057	-0.039	0.006	-0.009	0.165	-0.028	0.019
CHEK1 (UniProt O14757)	0.019	0.104	0.032	-0.004	-0.003	0.004	0.011	0.026	-0.005	-0.024	-0.02	0.006	0.015	-0.031	-0.012	-0.012	-0.008	-0.045	-0.004	-0.014
CTNNBL1 (UniProt Q8WYA6)	0	0.047	-0.095	-0.169	0.017	-0.051	-0.04	0.015	0.056	0.01	0.004	0.016	0.005	-0.042	-0.041	-0.16	-0.013	-0.091	0.023	0.015
DLD (UniProt P09622)	0.003	0.003	-0.006	-0.016	-0.013	-0.03	-0.006	0.049	-0.007	0.004	0.007	0.003	-0.032	0.032	0.057	-0.018	-0.071	0.04	0.009	-0.015
DMAC2L (UniProt Q99766)	0.046	-0.046	0.037	-0.017	0.017	0.005	-0.018	0.008	-0.043	-0.019	0.002	0.026	0.065	0.075	-0.028	0.021	-0.017	0.053	0.058	-0.012
CKAP2 (UniProt Q8WWK9)	-0.065	-0.057	-0.017	0.016	-0.053	-0.012	-0.004	0.003	-0.027	0.03	-0.095	0.01	-0.014	0.073	0.009	-0.024	0.062	-0.094	0.019	0.019
